Screens from PubChem BioAssay.
MCF10A rerep: A quantitative high throughput screen for small molecules that induce DNA re-replication in MCF 10a normal breast cells. MCF 10A DNA re-replication, Hoechst nuclear intensity, 48 h. Potency, µM (titrated, usually from 46.1 µM), inactives show at the highest dose activity, positive = re-replication, usual class: activators. 350,000 tested, 2.9% active. AID 624296, 2012; also: % of control where 0% means no effect; nearly all actives have a fitted effect of over 50% in size
KB-3-1 tox: qHTS assay for MDR1-selective chemotherapeutics: Primary screen using the parental adenocarcinoma cell KB-3-1; KB-3-1 viability, CellTiter-Glo ATP luminescence, 72 h; Potency, µM (top dose mostly 46.1 µM), most hits filed as cytotoxic; 400,000 tested, 1.4% active; also: % is scaled to controls: 0 for no effect and ±100 for the full control effect; nearly all actives have a fitted effect of over 60% in size
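Screening of KB-3-1 cells (DMEM, 10% FBS, phenol-red free) ran from lowest to highest compound concentration; after 72 h at 37 °C viability was read luminescently and curves fitted.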
PINK1 expr mod: A Quantitative High throughput Screen to Identify Chemical Modulators of PINK1 Expression. PINK1 immunofluorescence, high-content cytometry, 24 h. Potency, µM (doses to about 76.6 µM), without a hit: top-dose activation (PINK1 increase), hits mostly activators. 410,000 tested, 0.2% active; active = well fitted activation curve with a large enough effect; inconclusive = small, poorly fitted or top-dose-only effect; cell line not stated here; also: % of control where 0% means no effect; nearly all actives have a fitted effect of over 65% in size
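Stable cell line, 250 cells/well, 12 h attachment; compounds pinned at 5 concentrations, 24 h; CCCP control. Fixed with nuclear dye, primary antibodies 12 h at 10 degrees C, secondary plus cell stain; laser-scanning cytometer read.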
SW480 rerep: A quantitative high throughput screen for small molecules that induce DNA re-replication in SW480 colon adenocarcinoma cells; SW480 DNA re-replication, Hoechst DNA content imaging, 48 h; Potency, µM (highest dose often 46.1 µM), inactives show top-dose re-replication activation, hits mostly activators; 340,000 tested, 1.8% active; also: % of control where 0% means no effect; nearly all actives have a fitted effect of over 55% in size
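Image-based read-out: total Hoechst fluorescence of nuclei (405 nm excitation, 500-530 nm emission), with hits raising the fraction of high-intensity nuclei. SW480 colon cells incubated 48 hr with compounds at 37 C.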
KB-V1 MDR tox: qHTS assay for MDR1-selective chemotherapeutics: Primary screen using the drug-selected MDR subline cells KB-V1; AID 1347076, 2019; Potency, µM (titrated, usually from 46.1 µM), actives largely listed as cytotoxic; KB-V1 MDR cells viability, CellTiter-Glo, 72 h; 400,000 tested, 3.4% active; also: % is scaled to controls: 0 for no effect and ±100 for the full control effect; nearly all actives have a fitted effect of over 60% in size
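Cytotoxicity via CellTiter-Glo luminescence after 72 h compound exposure at 37 degrees C. Cells: drug-selected KB-V1 line, DMEM phenol-red free plus 10% FBS. Compounds tested at multiple concentrations; normalized data fitted to concentration-effect curves.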
Active calls of the source: *; [ ] = another dose, or the depositor's remark. The list is not random: actives were taken first. Their share in the collection is about 6.7%. Unless noted, calls follow the shape of the dose curve; as a rule, active = well fitted curve in the direction sought with a large enough effect; inconclusive = small, poorly fitted or top-dose-only effect, or another doubt; inactive = no such curve, though single readings can be large; an effect the other way counts as inactive or inconclusive. Potency is read from the fitted curve at half-maximal effect.

For c1ccc2c(N3CCOCC3)nc(-c3ccncc3)nc2c1 the results were MCF10A rerep 22%, KB-3-1 tox inconclusive, PINK1 expr mod -5%, SW480 rerep 7% and KB-V1 MDR tox 13µM*.
For COc1cc(OC)cc(-c2cc3ccc(OC)cc3cn2)c1 the results were MCF10A rerep 62%, KB-3-1 tox inactive, PINK1 expr mod 3%, SW480 rerep 15µM* and KB-V1 MDR tox inconclusive.
Screening COc1cccc(N2CCN(C(=O)CN3CCSc4ccccc43)CC2)c1 returned KB-3-1 tox inactive, PINK1 expr mod 0% and KB-V1 MDR tox inconclusive.
`O=C1NC(Cc2ccccc2)c2nc3ccc(F)cc3c(=O)n2-c2cc3ccccc3cc21` (configuration not stated) gave KB-3-1 tox inconclusive, PINK1 expr mod 8% and KB-V1 MDR tox 21µM*.
`NC(=O)c1ccc(NC(=O)Cc2ccc(S(=O)(=O)N3CCCCC3)cc2)cc1` gave MCF10A rerep 10%, KB-3-1 tox inactive, PINK1 expr mod 0%, SW480 rerep 15% and KB-V1 MDR tox inactive.
For CC(C)c1ccc(NC(=O)C2Cc3c(-c4ccco4)ccnc3O2)cc1 (configuration not stated) the results were KB-3-1 tox inactive, PINK1 expr mod 1% and KB-V1 MDR tox 21µM*.
`Cc1ccc(-c2nc(-c3ccccn3)no2)cc1` gave MCF10A rerep 2%, KB-3-1 tox 9.2µM*, PINK1 expr mod -1%, SW480 rerep -3% and KB-V1 MDR tox 6.5µM*.
N/C(=N\S(=O)(=O)c1cc(C(F)(F)F)cc(C(F)(F)F)c1)c1ccc(Cl)cc1 was read as MCF10A rerep 13µM*, KB-3-1 tox inactive, PINK1 expr mod inconclusive, SW480 rerep 10µM* and KB-V1 MDR tox inconclusive.
For CCCCCCc1cc2cc(S(=O)(=O)c3ccc(F)cc3)c(=O)oc2cc1O the results were MCF10A rerep 2.3µM*, KB-3-1 tox inactive, PINK1 expr mod 40µM*, SW480 rerep 4.6µM* and KB-V1 MDR tox inconclusive.
`COc1ccc(-c2noc(N3CCC(C(=O)N(C)c4ccccc4)CC3)n2)cc1` gave MCF10A rerep 0%, KB-3-1 tox inactive, PINK1 expr mod -1%, SW480 rerep 0% and KB-V1 MDR tox inactive.
For CCOC(=O)C1=C(CS(=O)(=O)c2ccc(F)cc2)NC(=O)NC1c1ccc(O)c(O)c1 (configuration not stated) the results were MCF10A rerep -4%, KB-3-1 tox inactive, PINK1 expr mod -1%, SW480 rerep -12% and KB-V1 MDR tox inactive.
Cc1ccccc1NS(=O)(=O)c1cc2c3c(c1)CC(=O)N3CCC2 was read as MCF10A rerep 0%, KB-3-1 tox inactive, PINK1 expr mod 1%, SW480 rerep -5% and KB-V1 MDR tox inactive.
`O=C(Nc1ccc(C(=O)N2CCCC2)cc1)C1CCC1` gave MCF10A rerep 2%, KB-3-1 tox inactive, PINK1 expr mod -1%, SW480 rerep 17%[9.22 µM] and KB-V1 MDR tox inactive.
`CNCC(C)COc1ccccc1OCc1ccccc1` (configuration not stated) gave MCF10A rerep 0%, KB-3-1 tox inactive, PINK1 expr mod 0%, SW480 rerep 10% and KB-V1 MDR tox 21µM*.
`CC(C)CCNC(=O)c1ccc(Cn2c(SCC(N)=O)nc3ccccc3c2=O)cc1` gave KB-3-1 tox inactive, PINK1 expr mod -3% and KB-V1 MDR tox inactive.
For C[C@@H]1CN([C@H](C)CO)C(=O)CCCn2cc(nn2)CO[C@H]1CN(C)C(=O)Nc1ccc(-c2cccs2)cc1 the results were KB-3-1 tox inactive, PINK1 expr mod -2% and KB-V1 MDR tox inactive.
Cc1ccc(C)c(N2CCN(C3CCCCC3NS(=O)(=O)c3ccccc3)CC2)c1 (configuration not stated) was read as MCF10A rerep inconclusive, KB-3-1 tox 16µM*, PINK1 expr mod 3%, SW480 rerep 27% and KB-V1 MDR tox inactive.
